Shown are actives, neighbours in structure and some others; about 3% of the full set was active somewhere.
Wnt bcat act – Wnt/beta-catenin pathway activation | Wnt/beta-catenin reporter cell assay, activator, plate reader | activation, % at 9.35 µM | 1.2% of 300,000 active | AID 743398; in the data active means activation above about 30%, passing the limit was not always enough; inconclusive means no clear call, values can overlap the other calls
esBAF inh – SWI/SNF esBAF complex inhibition; mouse ES cells, Bmi1-luciferase knock-in reporter, 24 h; 100% = twice the neutral-well signal; reporter increase, % at 12.5 µM; 2% of 350,000 active; AID 602393; in the data active means activation above about 40%; inconclusive means no clear call, values can overlap the other calls;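 further: a rise in the Bmi1 reporter signal indicates esBAF inhibition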
MITF TRPM1 HTS – increases MITF-driven TRPM1 promoter luciferase signal. SK-MEL-5 TRPM1-promoter luciferase, 24 h; % of positive control, neutral wells = 0. activation, % at 12.5 µM. 0.75% of 300,000 active. AID 588334;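 active means mean activation of at least 80% with every replicate also reaching 80%; inconclusive means mean reaches 80% but some replicate falls short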
PfHsp90 yeast 2 – growth inhibition of yeast expressing Plasmodium Hsp90; AID 504621; inhibition, % at 9.4 µM; S. cerevisiae expressing PfHsp90, BacTiter-Glo ATP, 48 h; yeast lacking PDR1 and PDR3 efflux regulators; 0.32% of 310,000 active;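 active means every replicate shows inhibition above about 80%, whatever the replicate mean, limit read from the data; inconclusive means mean inhibition reaches the set limit but some replicate falls short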
N-glyco inh – blocks N-linked glycosylation in D54 reporter cells; reporter increase, % at 12.5 µM; 0.23% of 360,000 active; AID 588692; D54 ERlucT glycosylation luciferase reporter, 24 h; percent of 100 nM tunicamycin response;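 active means mean luciferase reporter signal, scaled so untreated is 0 and the glycosylation-blocking control 100, at or above a set limit in every replicate; inconclusive means mean reaches the limit but not every replicate does; inactive means mean below the limit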;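 further: luciferase carries N-glycosylation sites so blocking glycosylation raises the light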
Vif imaging – blocks HIV Vif function | HEK293T cells, Vif self-association by quenched fluorescence, imaging, 24 h | 0.35% of 340,000 active | inhibition, % at 7.49 µM | AID 602346; in the data active means inhibition above about 50%, passing the limit was not always enough; inconclusive means no clear call, values can overlap the other calls; inactive means below about 31%
Numbers stand for hits; i = inactive; ? = inconclusive; nt = not tested or not shown.

SMILES | Wnt bcat act | esBAF inh | MITF TRPM1 HTS | PfHsp90 yeast 2 | N-glyco inh | Vif imaging
Cc1ccc(Nc2nc(N)nc(CN3CCc4ccccc4C3)n2)cc1 | i | nt | i | i | i | i
C[C@@H](C(=O)Nc1nc2ccc(F)cc2s1)N1C(=O)C2CC=CCC2C1=O (stereo not given in full) | i | nt | i | i | i | i
O=C(NCC1CCCO1)c1c(O)c2cccc3c2n(c1=O)CCC3 (stereo not given) | i | i | i | i | i | i
O=c1cc(/C=C/c2ccccc2)oc2ccccc12 | nt | 59 | i | i | i | i
O=C(O)c1ccc(-c2noc(-c3cccc(Cl)c3)n2)cc1 | i | 63 | 87 | i | i | i
COc1ccc(CN(C)C[C@@H]2OCCCC[C@H](C)Oc3ccc(NC(=O)CCC(F)(F)F)cc3C(=O)N([C@H](C)CO)C[C@H]2C)cc1 | nt | i | nt | nt | nt | nt
COc1ccc(CCc2ccc3cc(OC)ccc3n2)cc1 | i | i | i | i | i | i
O=C(O)c1ccc(-c2noc(-c3ccccc3Cl)n2)cc1 | 39 | i | i | i | i | i
COc1cc(C(=O)NCc2ccc(C)cc2)ccc1OCc1c(C)noc1C | nt | nt | i | i | i | i
O=C1NC(c2ccccc2Br)=N/C1=C\c1ccco1 | 70 | nt | i | i | i | i
COc1cc(C2C(C#N)=C(N)Oc3cc(O)ccc32)cc(OC)c1OC (stereo not given) | nt | i | i | i | 46.0 | nt
O=C(Cc1ccc(Cl)c(Cl)c1)Nc1ccccc1N1CCCC1 | i | i | i | i | i | i
O=C(N=C1SCC(=O)N1c1ccccc1)c1ccco1 | nt | 46 | i | i | i | i
Cn1c(=NC(=O)C(C)(C)C)sc2cccc(F)c21 | i | i | i | i | i | i
CCCN1CCN(CCCNC(=O)c2ccc3nc(N4CCC(C)CC4)sc3c2)CC1 | i | 55.4 | nt | i | i | i
COc1ccc(C)cc1NC(=O)CCN1CC(C)OC(C)C1 (stereo not given) | i | nt | i | i | i | i
C/C(=N\Nc1nc(C(C)(C)C)cs1)c1ccccc1 | i | i | i | i | i | i
O=C(/C=C/c1ccc2c(c1)OCCCO2)c1ccc2ccccc2c1O | i | 45.0 | i | i | i | i
O=C(Nc1ccccc1)C1=C(N2CCOCC2)/C(=C/c2cccnc2)CC1 | i | 41.8 | i | i | i | i
O=C(Nc1ccc(F)cc1)c1ccccc1 | i | 81 | 104 | i | i | i
O=C(Oc1ccccc1N1CCOCC1)c1sccc1Br | 45 | i | nt | i | i | i
CCc1cccc2c(C(=O)COC(=O)c3ccc([N+](=O)[O-])s3)c[nH]c12 | i | nt | i | ? | i | i
O=C1CC(C(=O)Nc2ccccc2)N=C(N2CCOCC2)N1 (stereo not given) | nt | i | nt | nt | i | i
Cc1cc(C)cc(NC(=O)c2nnn(Cc3cc(C)ccc3C)c2N)c1 | nt | i | i | i | i | i
O=C(CCCOc1ccc(Cl)cc1)N1CCCCCC1 | nt | 62 | i | i | i | nt
SMILES | Wnt bcat act | esBAF inh | MITF TRPM1 HTS | PfHsp90 yeast 2 | N-glyco inh | Vif imaging
COc1ccc(S(=O)(=O)n2nc(-c3ccc(Cl)cc3)cc2N)cc1OC | i | i | i | i | i | i
CC1CCN(C(=O)COC(=O)c2cc(Cl)c3c(c2)OCO3)CC1 | 32 | i | i | nt | i | i
Clc1cc(Cl)c(OCc2nc(-c3ccccn3)no2)cc1Cl | 51.3 | i | nt | nt | i | i
C(=N\Nc1nc(-c2ccccc2)cs1)/c1cccnc1 | i | 62.6 | i | i | i | i
Cn1c2ccccc2c2cc(/C=N/NC(=O)c3ccc(O)cc3O)ccc21 | nt | nt | i | i | i | i
Cc1ccc(-c2cc(C(=O)NC3CCCC3)no2)cc1 | i | i | 125 | i | i | i
C(=N\Nc1nc2ccccc2[nH]1)/c1c[nH]c2ccccc12 | nt | nt | 122.5 | i | ? | i
CC(=O)C1=C(O)C(=O)N(Cc2ccco2)C1c1ccccc1 (stereo not given) | i | i | i | i | i | nt
CCCc1cc(C(=O)Nc2cnn(Cc3ccc(F)cc3)c2)no1 | i | i | i | i | i | i
COc1ccccc1CNC(=O)CCCc1cn(C)c2ccccc12 | i | i | i | i | i | i
CCOC(=O)C1CCCN(C(=O)COc2ccccc2O)C1 (stereo not given) | nt | i | nt | i | i | i
CCN(CC)c1ccc(/C=N/NC(=O)c2ccoc2C)c(O)c1 | 47 | nt | i | i | i | i
O=C(Nc1ccc(Cl)cc1)C1C2CCCCC21 (stereo not given) | i | 72 | nt | i | i | i
O=C(NCc1ccccc1Cl)c1cc2ccccc2oc1=O | i | i | nt | i | i | i
Clc1ccc(-c2cnc3cccnn23)cc1 | i | 50 | nt | nt | i | i
CCOc1ncccc1C(=O)Nc1cc2c(cc1Br)OCCO2 | i | 55.3 | i | i | 41.3 | i
COc1cc(/C=N/NC(=O)CNS(=O)(=O)c2ccc(C)cc2)cc(OC)c1OC | i | nt | i | i | i | i
C[C@@H]1CCCCO[C@H](CN(C)Cc2ccc3c(c2)OCO3)[C@H](C)CN([C@@H](C)CO)C(=O)c2cc(NC(=O)CCCN(C)C)ccc2O1 | nt | i | nt | nt | nt | nt
O=C(NCC1CCCN1S(=O)(=O)c1cccs1)C(=O)Nc1ccccc1Cl (stereo not given) | i | 51 | i | nt | i | i
CC(=O)c1cccc(N(C(=O)c2ccco2)C(C(=O)NC2CCCCC2)c2ccc(C)o2)c1 (stereo not given) | i | i | i | i | i | i
COc1ccc(C(=O)CSc2ccccc2C(=O)O)cc1 | 44 | nt | i | i | i | i
CCCCSc1nc2sc3c(c2c(=O)n1-c1ccccc1)CCN(C)C3 | i | i | i | i | i | i
O=C1c2ccccc2NC(c2ccc(Br)o2)N1O (stereo not given) | 44.0 | i | nt | i | i | i
COc1ccc(NC(=O)C(c2ccc(C(F)(F)F)cc2)n2c(=O)c(-c3cc4ccccc4[nH]3)nc3ccccc32)cc1 (stereo not given) | i | nt | nt | nt | nt | nt
Cc1nc2ccccc2n1CC(O)COc1ccccc1Cl (stereo not given) | 37 | i | i | i | i | i
SMILES | Wnt bcat act | esBAF inh | MITF TRPM1 HTS | PfHsp90 yeast 2 | N-glyco inh | Vif imaging
COc1ccc(-c2cc(-c3ccccc3)c(C#N)c(S(C)=O)n2)cc1 (stereo not given) | i | i | i | i | i | i
COc1cc(-c2cnc3c(NC(C)=O)cc(-c4ccccc4CN(C)C)cn23)cc(OC)c1OC | i | i | nt | nt | 40.1 | ?
CC1(C)Cc2nc3sc(C(N)=O)c(N)c3cc2CO1 | i | i | i | i | i | i
Cc1ccc(Cc2cnc(NC(=O)c3cccs3)s2)cc1 | nt | 72 | i | i | i | i
O=C(Nc1nnc([C@H]2C[C@H](O)[C@@H](CO)O2)s1)Nc1cccc(Cl)c1Cl | i | i | nt | nt | i | nt
Cc1[nH]nc(C(F)(F)F)c1CCC(=O)NC1CCCCCC1 | i | i | i | i | i | 59
CC(C)(C)c1ccc(OCc2nc(-c3ccccn3)no2)c(Br)c1 | 51.3 | i | i | i | i | i
O=C(NCCc1ccccn1)c1ccc2nc(Cc3ccccc3F)oc2c1 | i | 72 | i | i | i | i
Cc1ccc(OCc2cc(C(=O)NCCn3cccn3)no2)cc1C | i | i | i | i | i | i
CC(=O)c1ccc(OCc2cc(C(=O)NC(C)CCn3cccn3)no2)cc1 (stereo not given) | i | 71 | i | i | i | i
O=C(c1cc2cccc([N+](=O)[O-])c2oc1=O)N1CCOCC1 | i | nt | nt | i | i | i
CC(C)Oc1cc(F)ccc1-c1cc(C(=O)NC2CCCCC2)[nH]n1 | i | i | nt | nt | i | i
O=c1[nH]c(COc2ccc(Cl)cc2Cl)nc2ccccc12 | i | 73.3 | i | i | i | i
